Values joined by “and” are separate entries in the source; they are usually repeats but may differ in a detail not shown here. Equal entries are not always repeated. Inconclusive results are not listed. A call without a number means that no potency is given here. Some structures have more than one record in an assay (separate samples or runs), and their calls can disagree. Active and inactive are the calls of the source. The call rests on the fitted dose curve; in most records, active means well fitted inhibition curve with a large enough effect; inconclusive means small, poorly fitted or top-dose-only effect; inactive means flat fitted curve, though single readings scatter.
These molecules were tested against Phospholipid hydroperoxide glutathione peroxidase GPX4 (Homo sapiens) (UniProt P36969) (assay: Primary qHTS Assay for Inhibitors of Recombinant Selenoprotein Glutathione Peroxidase 4 (GPX4) (AID 1845192; further: nearly all actives have a fitted effect of over 65% in size)). Conditions: recombinant GPX4, GR-coupled NADPH fluorescence, 15 min; series mostly up to 50 µM.
Phospholipid hydroperoxide glutathione peroxidase GPX4 (Homo sapiens), sequence (P36969 whole entry, looked up): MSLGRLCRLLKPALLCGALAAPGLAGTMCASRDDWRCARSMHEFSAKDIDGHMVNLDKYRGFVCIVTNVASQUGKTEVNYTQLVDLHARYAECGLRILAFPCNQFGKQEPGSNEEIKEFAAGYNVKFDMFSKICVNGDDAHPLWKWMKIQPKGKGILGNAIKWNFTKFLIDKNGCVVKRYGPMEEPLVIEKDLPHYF
From the text: Assay Provider: Elias S.J. Arner MD PhD.
Department of Medical Biochemistry and Biophysics
Karolinska Institutet, Solna, Stockholm, Sweden
Selenoprotein glutathione peroxidases (GPX), like the ubiquitously expressed GPX1 and the ferroptosis modulator GPX4, enact their antioxidant activities by reducing hydroperoxides using glutathione. […] GPX1 and GPX4 inhibitors have thus shown promise as anti-cancer agents. Existing inhibitors are often promiscuous, or modulate GPX activity only indirectly, so novel direct inhibitors identified through screening against GPX1 and GPX4 could be valuable. Here, we developed optimized glutathione reductase (GR)-coupled GPX assays for the biochemical high-throughput screen (HTS) of almost 12,000 compounds with known mechanisms of action. Initial hits were triaged using a GR counter-screen, assessed for isoform specificity using a separate GPX2 assay, and were assessed for general selenocysteine-targeting activity using a thioredoxin reductase (TXNRD1) assay. With this suite of assays, we identified novel GPX1/GPX2- and GPX4-specific inhibitors and can here present a validated pipeline for future discovery research for selenoprotein-targeting agents.
SEQUENCE No. (e.g., 1, 2, 3, etc.); […] (e.g., Cells, Incubation, Reagent, etc.); VALUE; DESCRIPTION.
1; Reagent 1; 3 uL; 333.33 nM GPx4 enzyme or no enzyme control in 1536-well, black, solid Greiner assay plate.
2; Compound; 25 nL; Kalypsis pin tool (Wako USA) equipped with a 1536-well pin head.
3; Incubation; 30 min; room temperature.
4; Reagent 2; 1 uL; 500 nM GR, 5 mM GSH, 2.5 mM NADPH solution
5; Reagent 3; 1 uL; 2.5 mM CHP in 50% EtOH.
6; Detection; Fluorescence; ViewLux microplate reader, excitation 340 nm and emission 450 nm.
7; Incubation; 15 min; room temperature.
8; Detection; Fluorescence; ViewLux microplate reader, excitation 340 nm and emission 450 nm.
NOTES (numbers refer to Sequence numbers above)
1. 3 µL of 333.33 nM GPX4 and 0.016% BSA in assay buffer (50 mM Tris-HCl, 2 mM EDTA (pH 7.5), 150 mM NaCl) was added to columns 3-48 of 1536-well plates using a BioRAPTR Flying Reagent Dispenser (Let's Go Robotics (LGR), Carlsbad, CA). A no-enzyme control (0.01% BSA in TES assay buffer) was added to columns 1-2.
2. 25 nL, library and DMSO controls were added to each well with a pin tool (Kalypsys).
3. The assay plates were incubated for 30 minutes at room temperature.
4. 1 µL of master mix (500 nM glutathione reductase (GR), 5 mM reduced glutathione (GSH), 2.5 mM NADPH in assay buffer) was added.
5. 1 µL of cumene hydroperoxide (CHP) ([2.5 mM] in 50% EtOH) was then added within 5 minutes to initiate the reaction. Final concentrations were: 200 nM GPX4, 1 mM GSH, 0.5 mM CHP, 0.5 mM NADPH, 100 nM GR, 0.01% BSA.
6. Initial fluorescence readout (t=0) at 340/450 nm was measured using a ViewLux multimodal detector (PerkinElmer, Waltham, MA).
8. Endpoint fluorescence readout (t=15) at 340/450 nm was measured 15 min after room temperature incubation.
Potency means the concentration at half of the fitted maximal effect.

For `Cc1cccn2c(=O)c(-c3nnn[nH]3)cnc12`, which Potency is on record?
Its Potency is “inactive”.

With `CCOC(=O)/C=C(C)/C=C/C=C(C)/C=C/c1c(C)cc(OC)c(C)c1C` as the molecule, how does the Potency read?
Its Potency is “inactive”.

Which Potency does the source give for `COc1cc(NS(C)(=O)=O)ccc1Nc1c2ccccc2nc2ccccc12` here?
The Potency was “inactive and 22.4 µM (active)”.

`C#C[C@]1(O)CC[C@H]2[C@@H]3CCc4cc(OC5CCCC5)ccc4[C@H]3CC[C@@]21C` was tested. Which Potency did it give?
Its Potency is “inactive”.

How did the Potency turn out when `C=CCc1ccc(O)c(OC)c1` was run?
The Potency was “inactive”.

`CCOc1ccc(Cc2nccc3cc(OCC)c(OCC)cc23)cc1OCC` was tested. Which Potency did it give?
The Potency was “inactive”.

`O=C1OC2(c3ccc(O)cc3Oc3cc(O)ccc32)c2ccccc21` was tested. Which Potency did it give?
The Potency was “inactive”.

`CC(=O)OCC(=O)[C@@]12OC(C)(C)O[C@@H]1C[C@H]1[C@@H]3C[C@H](F)C4=CC(=O)C=C[C@]4(C)[C@@]3(F)[C@@H](O)C[C@@]12C` was tested. Which Potency did it give?
Its Potency is “inactive”.

Which Potency does the source give for `O=C(CCCN1CCC(O)(c2ccc(Br)cc2)CC1)c1ccc(F)cc1` here?
The Potency was “inactive”.

How did the Potency turn out when `CN(C(=O)CN(CCO)CC(=O)N(C)C(C)(C)Cc1ccccc1)C(C)(C)Cc1ccccc1` was run?
Its Potency is “inactive”.

How did the Potency turn out when `c1ccc(-c2ccc(C(c3ccccc3)n3ccnc3)cc2)cc1` (stereo not given) was run?
The Potency was “inactive”.

Which Potency does the source give for `C=C1C[C@H]2[C@@H]3C=C(C)C4=CC(=O)CC[C@]4(C)[C@H]3CC[C@]2(C)[C@@]1(OC(C)=O)C(C)=O` here?
The Potency was “inactive”.

With `CN1CCN(CCCN2c3ccccc3Sc3ccc(S(=O)(=O)N(C)C)cc32)CC1` as the molecule, how does the Potency read?
The Potency was “inactive”.

`CCOC(=O)[C@H](CCc1ccccc1)N[C@@H](C)C(=O)N1Cc2ccccc2C[C@H]1C(=O)O` was tested. Which Potency did it give?
Its Potency is “inactive”.

`Cc1c(C(C)C)c(=O)n(-c2ccccc2)n1C` was tested. Which Potency did it give?
The Potency was “inactive”.

`CC1(C)O[C@@H]2[C@@H](CO[C@@]3(COS(N)(=O)=O)OC(C)(C)O[C@@H]23)O1` was tested. Which Potency did it give?
The Potency was “inactive”.

With `CC(=O)OCC(=O)[C@@]1(O)[C@H](C)C[C@H]2[C@@H]3CCC4=CC(=O)C=C[C@]4(C)[C@@]3(F)[C@@H](O)C[C@@]21C` as the molecule, how does the Potency read?
Its Potency is “inactive”.

How did the Potency turn out when `CCCSS/C(CCO)=C(\C)N(C=O)Cc1cnc(C)nc1N` was run?
The Potency was “inactive”.

How did the Potency turn out when `OC(CCN1CCCCC1)(c1ccccc1)c1ccccc1` was run?
The Potency was “inactive”.

For `C[C@H]1C[C@H]2[C@@H]3CCC4=CC(=O)C=C[C@]4(C)[C@@]3(Cl)[C@@H](O)C[C@]2(C)[C@@]1(O)C(=O)CO`, which Potency is on record?
Its Potency is “inactive”.

How did the Potency turn out when `CCN(CC)C(=O)N1CCN(C)CC1` was run?
The Potency was “inactive”.

For `N[C@H](CO)C(=O)O`, which Potency is on record?
The Potency was “inactive”.

Which Potency does the source give for `CN1CCN(C(c2ccccc2)c2ccccc2)CC1` here?
Its Potency is “inactive”.

For `COCc1c(C(C)C)nc(C(C)C)c(/C=C/[C@@H](O)C[C@@H](O)CC(=O)O)c1-c1ccc(F)cc1`, which Potency is on record?
The Potency was “inactive”.

How did the Potency turn out when `C=C1C(=C/C=C2\CCC[C@]3(C)[C@@H]([C@H](C)/C=C/[C@@H](O)C4CC4)CC[C@@H]23)C[C@@H](O)C[C@@H]1O` was run?
The Potency was “inactive”.

`CC(=O)[C@H]1CC[C@H]2[C@@H]3C[C@H](C)C4=CC(=O)CC[C@]4(C)[C@H]3[C@@H](O)C[C@]12C` was tested. Which Potency did it give?
The Potency was “inactive”.

How did the Potency turn out when `Cc1ccccc1C(=O)Nc1ccc(C(=O)N2CCCC(N(C)C)c3ccccc32)cc1` (stereo not given) was run?
Its Potency is “inactive”.

How did the Potency turn out when `CC(C)n1nc(-c2cc3cc(O)ccc3[nH]2)c2c(N)ncnc21` was run?
Its Potency is “inactive”.

How did the Potency turn out when `Cc1cc2c(cc1CC(=O)c1sccc1S(=O)(=O)Nc1onc(C)c1Cl)OCO2` was run?
Its Potency is “inactive”.

With `CC(=O)CC(c1ccc([N+](=O)[O-])cc1)c1c(O)c2ccccc2oc1=O` (stereo not given) as the molecule, how does the Potency read?
Its Potency is “inactive”.

Which Potency does the source give for `CCCCc1nc(Cl)c(CO)n1Cc1ccc(-c2ccccc2-c2nn[nH]n2)cc1` here?
The Potency was “inactive”.

How did the Potency turn out when `O=C(O)c1cc2cc(Cc3cccnc3)ccc2o1` was run?
The Potency was “inactive”.

`O=C(OCC(O)CO)c1ccccc1Nc1ccnc2cc(Cl)ccc12` (stereo not given) was tested. Which Potency did it give?
Its Potency is “inactive”.

With `CCCC(=O)O[C@]1(C(=O)CO)CC[C@H]2[C@@H]3CCC4=CC(=O)CC[C@]4(C)[C@H]3[C@@H](O)C[C@@]21C` as the molecule, how does the Potency read?
Its Potency is “inactive”.

For `COc1ccc(CN2CCN(C(c3ccc(F)cc3)c3ccc(F)cc3)CC2)c(OC)c1OC`, which Potency is on record?
The Potency was “inactive”.

Which Potency does the source give for `CNCCC(Oc1ccccc1C)c1ccccc1` (stereo not given) here?
Its Potency is “inactive”.

With `C[C@]12CCC(=O)C=C1CC[C@H]1[C@@H]3CC[C@](O)(C(=O)CO)[C@@]3(C)C[C@H](O)[C@@]12F` as the molecule, how does the Potency read?
The Potency was “inactive”.

With `C#C[C@]1(OC(C)=O)CC[C@H]2[C@@H]3CCC4=C[C@@H](OC(C)=O)CC[C@@H]4[C@H]3CC[C@@]21C` as the molecule, how does the Potency read?
The Potency was “inactive”.

`CC1=C(C(=O)OC(C)C)C(c2cccc([N+](=O)[O-])c2)C(C(=O)OC2CN(C(c3ccccc3)c3ccccc3)C2)=C(N)N1` (stereo not given) was tested. Which Potency did it give?
Its Potency is “inactive”.

For `COc1cc2c(cc1OC)[C@@H]1CC(=O)[C@@H](CC(C)C)CN1CC2`, which Potency is on record?
Its Potency is “inactive”.
